Screening data (PubChem)
In the library only some 2.2% were active in any assay of this set; here they are far more common.
TDP-43 yeast inh: inhibitors of TDP-43 toxicity in yeast. TDP-43 expressing yeast growth rescue, BacTiter-Glo, 24 h. Potency, µM (series often up to 46.1 µM), hits mostly activators. 410,000 compounds, 1.8% hits. AID 652104; also: nearly all actives have a fitted effect of over 50% in size
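Growth rescue of TDP-43-toxic yeast measured as ATP luminescence (BacTiter-Glo). Cells grown to mid-log in raffinose, induced in galactose at OD600=0.02, exposed to compound 24 hr at 30 deg C.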
Abeta yeast res: restores growth of yeast expressing A-beta42 peptide | yeast expressing A-beta42, growth rescue, OD600, 48 h; response scale: 0% DMSO, 100% iron-clioquinol control | AID 1347071 | 410,000 compounds, 0.063% hits | Potency, µM (top dose mostly 46.1 µM), usual class: activators; also: nearly all actives have a fitted effect of over 55% in size
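Growth rescue measured by 600 nm absorbance after 48 h yeast culture at 30 C with compound. Values normalized between DMSO and an equimolar ferric chloride plus clioquinol control.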
aSyn rescue: inhibitors of alpha-synuclein toxicity in yeast | 370,000 compounds, 0.14% hits | Yeast expressing alpha-synuclein, growth rescue, BacTiter-Glo, 24 h | Potency, µM (top dose mostly 46.1 µM), usual class: activators; also: nearly all actives have a fitted effect of over 65% in size
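Rescue of yeast growth: cells expressing toxic alpha-synuclein, induced in galactose at OD600 0.02, incubated with compound 24 h at 30 C. ATP luminescence quantified growth; inhibitors of toxicity appear as activators.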
Mito fusion act: inhibitors of mitochondrial division or activators of mitochondrial fusion; S. cerevisiae fusion-defective mutant growth rescue, CellTiterGlo 48 h; Potency, µM (highest dose often 46.1 µM), usual class: activators; 320,000 compounds, 0.23% hits; also: nearly all actives have a fitted effect of over 45% in size
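Compounds are tested for their ability to restore growth of mitochondrial fusion-defective yeast strains at non-permissive 37C in YPEG medium over 48 hours. Viability is quantified by luciferase luminescence.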
FUS suppressor: FUS proteinopathy suppression in yeast; AID 1347120; Potency, µM (highest dose often 76.6 µM), actives largely listed as activators; 390,000 compounds, 0.24% hits; S. cerevisiae FUS-expressing, growth rescue, OD600, 24 h; also: nearly all actives have a fitted effect of over 55% in size
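Toxicity suppression screen in FUS-yeast. Cells induced with 2% galactose, starting OD 0.005, treated 24hr at 30C with compounds at multiple final concentrations; growth by OD600.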
Numbers stand for hits; – = inactive; ? = inconclusive; · = not tested or not shown; ! = repeats disagree; [ ] = remark or other dose. Calls follow the shape of the dose curve; as a rule, active = well fitted curve in the direction sought with a large enough effect; inconclusive = small, poorly fitted or top-dose-only effect, or another doubt; inactive = no such curve, though single readings can be large; an effect the other way counts as inactive or inconclusive.

SMILES	TDP-43 yeast inh	Abeta yeast res	aSyn rescue	Mito fusion act	FUS suppressor
COc1ccc(-c2ccc(C(=O)NCC(C)C)c3occc23)c(C)c1	25.1µM	–	–	·	–
Nc1cc2c(cc1C(=O)c1ccccc1F)OCCO2	17.8µM	–	–	–	–
CCc1ccc(CNC(=O)c2cc3c(C)nc4ccccc4c3o2)cc1	20µM	–	–	–	?
O=C(CSc1ccc(Cl)cc1)N1CCC(c2nc3ccccc3s2)CC1	25µM	–	?	–	–
CCc1ccc(OCC(=O)NNC(=S)NC(=O)C2CC2)c(Br)c1	–	–	–	–	–
COc1ccc(CNC(=O)c2cc3sccc3n2C)cc1	35µM	–	·	·	–
CCCc1ccc(NC(=O)C2CCCN(c3cnccn3)C2)cc1 (stereo not drawn)	32µM	–	?	?	–
COc1cccc(N2CC(NC(=O)c3cccs3)CC2=O)c1 (stereo not drawn)	–	–	·	·	–
Cc1cccc(-c2cc3nc(C)cc(C)n3n2)c1	–	–	–	–	–
Cc1nc2ccc(NC(=O)c3ccc4ccccc4n3)cc2s1	–	–	–	4µM	–
COc1cccc(Nc2nc3ccccc3n3cnnc23)c1	12.6µM	–	–	–	–
COc1cccc(NS(=O)(=O)c2ccc3c(c2)n(C)c(=O)n3C)c1	–	–	·	·	–
O=C(O)c1cccc(S(=O)(=O)NCCc2ccccc2)c1	–	–	–	–	–
Cc1ccccc1-c1cc2nc(NCc3ccccc3)n(C)c(=O)c2s1	?	–	?	·	28µM
C=C1NN(Cc2ccccc2)C(=O)N1c1ccc(OCc2ccccc2)cc1	·	·	–	·	·
O=C(COc1ccccc1C(=O)Nc1cccnc1)Nc1ccc(Br)cc1	·	·	–	·	·
COc1ccc(C(=O)Sc2ccc(C)cc2)cc1OC	11µM	–	–	–	–
CCC(C(=O)c1ccc2ncccc2c1)c1ccccc1 (stereo not drawn)	14µM	–	–	?	–
CCCC(=O)N1CCC[C@]2(CC[C@@H](CCC#N)O2)C1	·	·	·	·	–
CCc1nnc(NC(=O)CSc2nnc(-c3ccco3)n2CCOC)s1	–	–	–	5.6µM	–
O=C(CSc1nc2ccc(Nc3nc(N4CCCC4)nc(N4CCCC4)n3)cc2s1)NCc1ccco1	20µM	–	–	–	–
CCCOc1cccc(C(=O)N(Cc2ccccc2)C2CCS(=O)(=O)C2)c1 (stereo not drawn)	–	–	–	–	–
O=C(c1ccco1)N1CCN(c2ncnc3scc(-c4ccc(Cl)cc4)c23)CC1	25µM	–	–	·	–
Cc1ccc(Cc2c(-c3ccc(C)cc3)nc3ccc(Cl)cn23)cc1	25µM	–	–	·	–
Clc1ccc(-n2nnnc2-c2cnc(-c3ccncc3)nc2-c2cccs2)cc1	–	–	–	14.1µM	–
SMILES	TDP-43 yeast inh	Abeta yeast res	aSyn rescue	Mito fusion act	FUS suppressor
COc1ccc2[nH]cc(C(=O)CNc3nccs3)c2c1	·	·	–	·	·
O=C(NNC(=S)NCc1ccccc1)c1ccc2c(c1)OCO2	–	–	–	–	–
Cc1c(C(=O)NCc2ccccc2Cl)sc2nc3n(c(=O)c12)CCC3	18µM	–	·	·	–
Cc1ccc2cccc(NC(=O)COc3ccccc3Cl)c2n1	–	–	·	·	–
O=C(Nc1nc2c(s1)CCc1ccccc1-2)c1ccco1	12.6µM	–	–	–	–
Cc1cnc(C(=O)Nc2ccc(C)c(S(=O)(=O)N3CCCCCC3)c2)cn1	16µM	–	–	–	–
Nc1cc([N+](=O)[O-])ccc1OCc1ccccc1	?	–	–	·	·
Cc1ccc(NC(=S)NC(=O)C2CC2)cc1Cl	32µM	?	–	–	–
O=C(C1=C[C@@H]2[C@H]3C(=O)N(c4cccc(Cl)c4)C(=O)[C@H]3[C@@H](C(=O)c3ccc(Cl)cc3)N2C=C1)c1ccccc1	–[0.397 µM]	–	–	–	–
Cc1ccc(N(CC(=O)N2CCN(c3cc(C)ccc3C)CC2)S(=O)(=O)c2c(C)nn(C)c2C)cc1	35µM	–	·	·	?
COC(=O)c1sccc1NC(=O)Nc1ccccc1C	11.2µM	–	–	–	–
OC[C@@H]1[C@@H](c2ccc(F)cc2)C(c2ccccc2)=NN1c1ccccc1	–	–	–	·	–
CC(O)(c1ccccc1)c1nc(-c2ccccc2)cs1 (stereo not drawn)	14.1µM	?	–	·	–
COc1ccc(NS(=O)(=O)c2ccc3[nH]c(=O)ccc3c2)cc1OC	–[9.22 µM]	–	·	·	–
CNS(=O)(=O)c1cccc(C(=O)OCc2csc(-c3ccccc3)n2)c1	15.8µM	–	–	–	·
Cc1ccc([C@@H]2CC=C(C(=O)O)[C@H](c3cccc(F)c3)N2S(=O)(=O)c2ccccc2C)cc1	–	–	–	·	–
CCOc1ccccc1NC(=O)CSc1nc2ccccc2nc1Cc1ccc(C)cc1	25µM	–	·	·	–
Cc1ccc(Cc2nc3ccccc3nc2SCC(=O)NCCC(C)C)cc1	?	–	·	·	–
Cc1c(CCCl)c(Cl)n2c(nc3ccccc32)c1C#N	7.08µM	–	–	·	·
Cc1ccc(-c2cc(C(=O)NC3CCCCC3)no2)cc1	–	–	–	–	–
CCOc1cccc(NC(=O)C2CC(=O)N(C)C(=Nc3ccc(OC)cc3)S2)c1 (stereo not drawn)	–	–	–	·	–
Cc1nn2c(-c3ccco3)nnc2c2ccccc12	8.9µM	–	·	–	–
Cc1c(C(=O)NCc2cccc(Cl)c2)sc2nc3n(c(=O)c12)CCCC3	22µM	–	·	·	–
COc1ccc(C(C)(O)c2nc(-c3ccc(OC)c(OC)c3)cs2)cc1 (stereo not drawn)	?	–	–	·	–
CN1CC=C(c2ccc(C(F)(F)F)cc2)N(c2ccccc2)C1=O	·	·	·	·	–
CC(=O)Nc1ccc(-c2ccnc3c2CC(C)(C(=O)Nc2ccc(C(C)C)cc2)O3)cc1 (stereo not drawn)	35.5µM	–	–	·	?
CC(=O)OCC(=O)Nc1ccc(N=Nc2ccccc2)cc1	11µM	–	–	–	–
COc1ccc(/C=C/C(=O)Nc2sc3c(c2C(N)=O)CCC(C)C3)cc1OC (stereo not drawn)	?	–	–	·	–
Cc1ccccc1-c1cc2nc(NCc3cccnc3)n(C)c(=O)c2s1	–	–	–	·	–
Cc1ccccc1C(=O)NC1CCCCN(C(C)C)C1=O (stereo not drawn)	·	·	·	·	–
